Source: PMC7862700, “An all-to-all approach to the identification of sequence-specific readers for epigenetic DNA modifications on cytosine”

How the values were obtained:
Experiment in all cases: DAPPL (digital affinity profiling via proximity ligation, sequencing); 10 mM Tris-HCl pH 7.5, 50 mM NaCl, 1 mM DTT, 4% glycerol, room temperature, 30 min; GST-TFs on glutathione beads, 16-mer random dsDNA library, 0.1% formaldehyde crosslink after washing; high values mean tight binding
Details in all cases: protein: recombinant; tags: N-terminal GST; dsDNA, one strand shown
FLI1 = target: T1, FLI1 (Homo sapiens, UniProt Q01543 1-452)
T1 sequence: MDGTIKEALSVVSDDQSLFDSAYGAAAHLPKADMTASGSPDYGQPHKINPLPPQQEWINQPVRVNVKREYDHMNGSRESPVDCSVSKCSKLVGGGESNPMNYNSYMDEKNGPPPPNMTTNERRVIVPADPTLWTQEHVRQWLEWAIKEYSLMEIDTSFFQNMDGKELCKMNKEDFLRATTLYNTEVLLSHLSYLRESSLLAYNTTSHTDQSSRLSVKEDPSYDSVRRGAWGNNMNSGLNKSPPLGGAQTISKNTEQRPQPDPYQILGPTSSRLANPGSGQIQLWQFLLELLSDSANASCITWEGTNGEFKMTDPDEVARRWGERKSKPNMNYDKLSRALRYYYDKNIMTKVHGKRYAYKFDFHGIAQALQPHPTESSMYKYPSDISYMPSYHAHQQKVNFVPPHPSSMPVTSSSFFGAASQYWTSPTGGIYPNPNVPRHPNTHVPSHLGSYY
Outline: (§1)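 Binding signal is each hexamer's read frequency for a factor divided by its frequency in the tag-only sample. The factors were GST-fused human transcription factors from yeast, captured on glutathione beads, DNA-barcoded and pooled with that sample. Pools were incubated with 200 nmole of a random double-stranded 16-mer DNA library in Tris/NaCl/DTT/glycerol buffer at room temperature for 30 min, then washed, crosslinked with 0.1% formaldehyde, proximity-ligated with BsaI/T4 ligase (1 h, 37 °C), PCR-amplified and sequenced on an Illumina NextSeq500.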

ELK1 = target: T2, ELK1 (Homo sapiens, UniProt P19419 1-428)
T2 sequence: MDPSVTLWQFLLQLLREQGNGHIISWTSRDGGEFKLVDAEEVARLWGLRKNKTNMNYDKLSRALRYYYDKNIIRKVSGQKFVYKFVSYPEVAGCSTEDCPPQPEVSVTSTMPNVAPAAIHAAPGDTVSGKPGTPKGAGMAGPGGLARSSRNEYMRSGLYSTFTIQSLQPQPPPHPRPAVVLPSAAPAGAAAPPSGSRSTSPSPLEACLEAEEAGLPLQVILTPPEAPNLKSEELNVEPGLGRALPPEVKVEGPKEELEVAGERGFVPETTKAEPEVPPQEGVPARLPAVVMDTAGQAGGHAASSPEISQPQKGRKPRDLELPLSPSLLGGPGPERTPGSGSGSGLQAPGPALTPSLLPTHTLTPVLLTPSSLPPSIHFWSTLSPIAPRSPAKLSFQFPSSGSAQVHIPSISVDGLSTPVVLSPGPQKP
Outline: as §1

GABPA = target: T3, GABPA (Homo sapiens, UniProt Q06546 1-454)
T3 sequence: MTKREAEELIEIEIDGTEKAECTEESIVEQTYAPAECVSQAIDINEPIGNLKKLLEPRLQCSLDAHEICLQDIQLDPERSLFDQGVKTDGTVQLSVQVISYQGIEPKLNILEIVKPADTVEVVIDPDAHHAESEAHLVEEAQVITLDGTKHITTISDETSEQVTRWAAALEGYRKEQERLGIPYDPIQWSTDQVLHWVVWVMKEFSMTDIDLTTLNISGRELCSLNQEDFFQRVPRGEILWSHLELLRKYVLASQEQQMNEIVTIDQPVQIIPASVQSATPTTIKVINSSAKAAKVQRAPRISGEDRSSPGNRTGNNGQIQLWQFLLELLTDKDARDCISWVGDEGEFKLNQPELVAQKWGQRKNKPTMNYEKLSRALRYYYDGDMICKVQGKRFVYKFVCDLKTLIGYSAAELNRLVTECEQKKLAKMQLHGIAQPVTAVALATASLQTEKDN
Outline: as §1

ERG = target: T4, ERG (Homo sapiens, UniProt P11308 1-479)
T4 sequence: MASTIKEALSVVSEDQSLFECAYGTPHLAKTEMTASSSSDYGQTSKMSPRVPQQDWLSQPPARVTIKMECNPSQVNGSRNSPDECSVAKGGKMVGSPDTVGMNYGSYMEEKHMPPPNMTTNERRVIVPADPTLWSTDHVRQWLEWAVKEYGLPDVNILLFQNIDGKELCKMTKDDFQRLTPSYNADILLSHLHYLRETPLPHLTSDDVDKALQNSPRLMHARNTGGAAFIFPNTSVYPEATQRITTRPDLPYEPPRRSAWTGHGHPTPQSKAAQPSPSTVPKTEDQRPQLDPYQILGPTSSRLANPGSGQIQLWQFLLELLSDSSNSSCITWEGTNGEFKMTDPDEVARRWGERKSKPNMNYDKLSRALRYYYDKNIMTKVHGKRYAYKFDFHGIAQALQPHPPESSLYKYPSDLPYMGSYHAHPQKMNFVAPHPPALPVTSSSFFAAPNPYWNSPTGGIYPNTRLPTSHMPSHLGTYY
Outline: as §1

ELF1 = ELF1 (Homo sapiens, UniProt P32519 1-619)
Chain of ELF1 (P32519 whole entry): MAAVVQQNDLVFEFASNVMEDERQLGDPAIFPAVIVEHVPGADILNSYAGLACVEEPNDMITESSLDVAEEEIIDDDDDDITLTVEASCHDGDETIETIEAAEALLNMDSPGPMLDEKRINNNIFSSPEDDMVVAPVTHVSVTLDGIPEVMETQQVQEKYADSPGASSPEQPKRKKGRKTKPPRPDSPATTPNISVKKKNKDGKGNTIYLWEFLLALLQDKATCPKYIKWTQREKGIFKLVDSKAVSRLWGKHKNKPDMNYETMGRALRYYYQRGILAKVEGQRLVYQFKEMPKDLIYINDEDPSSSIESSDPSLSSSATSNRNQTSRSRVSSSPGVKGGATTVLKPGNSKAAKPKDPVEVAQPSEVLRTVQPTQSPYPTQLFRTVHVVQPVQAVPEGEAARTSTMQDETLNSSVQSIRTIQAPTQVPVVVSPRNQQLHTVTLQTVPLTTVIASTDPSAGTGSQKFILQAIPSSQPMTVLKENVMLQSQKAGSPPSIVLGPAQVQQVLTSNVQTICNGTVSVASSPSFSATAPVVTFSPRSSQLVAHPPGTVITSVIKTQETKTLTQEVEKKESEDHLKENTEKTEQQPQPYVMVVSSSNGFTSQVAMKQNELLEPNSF
Outline: as §1

EHF = target: T5, EHF (Homo sapiens, UniProt Q9NZC4 1-300)
T5 sequence: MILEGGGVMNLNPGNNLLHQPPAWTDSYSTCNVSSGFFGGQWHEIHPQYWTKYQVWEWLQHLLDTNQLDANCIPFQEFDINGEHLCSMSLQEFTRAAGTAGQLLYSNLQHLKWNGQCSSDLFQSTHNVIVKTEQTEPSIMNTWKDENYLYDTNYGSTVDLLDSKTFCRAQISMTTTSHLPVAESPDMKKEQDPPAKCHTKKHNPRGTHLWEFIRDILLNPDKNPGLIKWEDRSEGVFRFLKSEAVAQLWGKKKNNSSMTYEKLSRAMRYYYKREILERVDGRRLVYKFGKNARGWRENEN
Outline: as §1

SPI1 = SPI1 (Homo sapiens, UniProt P17947 1-270)
Outline: as §1

SPIB = SPIB (Homo sapiens, UniProt Q01892 1-262)
Chain of SPIB (Q01892 whole entry): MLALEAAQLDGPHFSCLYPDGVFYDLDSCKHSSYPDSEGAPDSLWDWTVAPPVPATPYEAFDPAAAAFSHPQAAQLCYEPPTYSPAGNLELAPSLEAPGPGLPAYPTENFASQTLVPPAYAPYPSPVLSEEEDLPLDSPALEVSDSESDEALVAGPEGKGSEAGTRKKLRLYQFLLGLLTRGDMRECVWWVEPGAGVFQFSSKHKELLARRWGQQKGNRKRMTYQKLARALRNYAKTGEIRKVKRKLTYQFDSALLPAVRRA
Outline: as §1

ELK3 = target: T6, ELK3 (Homo sapiens, UniProt P41970 1-407)
T6 sequence: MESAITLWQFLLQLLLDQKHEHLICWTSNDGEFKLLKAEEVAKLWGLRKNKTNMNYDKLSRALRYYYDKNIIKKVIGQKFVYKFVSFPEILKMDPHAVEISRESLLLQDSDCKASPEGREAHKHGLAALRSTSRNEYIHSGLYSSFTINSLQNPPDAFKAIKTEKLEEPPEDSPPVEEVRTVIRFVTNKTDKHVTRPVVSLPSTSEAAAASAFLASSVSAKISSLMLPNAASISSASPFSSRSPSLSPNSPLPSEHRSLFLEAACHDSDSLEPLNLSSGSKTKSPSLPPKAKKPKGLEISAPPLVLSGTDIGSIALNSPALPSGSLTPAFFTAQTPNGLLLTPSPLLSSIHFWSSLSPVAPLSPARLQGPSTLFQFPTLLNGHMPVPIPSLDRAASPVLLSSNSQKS
Outline: as §1

| Sequence | binding signal (FLI1) | binding signal (ELK1) | binding signal (GABPA) | binding signal (ERG) | binding signal (ELF1) | binding signal (EHF) | binding signal (SPI1) | binding signal (SPIB) | binding signal (ELK3) |
| --- | --- | --- | --- | --- | --- | --- | --- | --- | --- |
| CTTTAC | 1.24 fold enrichment (6-mer frequency, TF over GST control) | 1.43 fold enrichment (6-mer frequency, TF over GST control) | 1.51 fold enrichment (6-mer frequency, TF over GST control) | 1.31 fold enrichment (6-mer frequency, TF over GST control) | 1.4 fold enrichment (6-mer frequency, TF over GST control) | 1.38 fold enrichment (6-mer frequency, TF over GST control) | 1.4 fold enrichment (6-mer frequency, TF over GST control) | 1.41 fold enrichment (6-mer frequency, TF over GST control) | 1.47 fold enrichment (6-mer frequency, TF over GST control) |
| GCCACT | 1.17 fold enrichment (6-mer frequency, TF over GST control) | 1.2 fold enrichment (6-mer frequency, TF over GST control) | 1.16 fold enrichment (6-mer frequency, TF over GST control) | 1.23 fold enrichment (6-mer frequency, TF over GST control) | 1.23 fold enrichment (6-mer frequency, TF over GST control) | 1.1 fold enrichment (6-mer frequency, TF over GST control) | 1.17 fold enrichment (6-mer frequency, TF over GST control) | 1.06 fold enrichment (6-mer frequency, TF over GST control) | 1.26 fold enrichment (6-mer frequency, TF over GST control) |
| CTAAAT | 1.34 fold enrichment (6-mer frequency, TF over GST control) | 1.36 fold enrichment (6-mer frequency, TF over GST control) | 1.31 fold enrichment (6-mer frequency, TF over GST control) | 1.34 fold enrichment (6-mer frequency, TF over GST control) | 1.3 fold enrichment (6-mer frequency, TF over GST control) | 1.34 fold enrichment (6-mer frequency, TF over GST control) | 1.37 fold enrichment (6-mer frequency, TF over GST control) | 1.38 fold enrichment (6-mer frequency, TF over GST control) | 1.37 fold enrichment (6-mer frequency, TF over GST control) |
| AAACGA | 1.07 fold enrichment (6-mer frequency, TF over GST control) | 1.14 fold enrichment (6-mer frequency, TF over GST control) | 1.17 fold enrichment (6-mer frequency, TF over GST control) | 1.11 fold enrichment (6-mer frequency, TF over GST control) | 1.08 fold enrichment (6-mer frequency, TF over GST control) | 1.04 fold enrichment (6-mer frequency, TF over GST control) | 1.1 fold enrichment (6-mer frequency, TF over GST control) | 1 fold enrichment (6-mer frequency, TF over GST control) | 1.14 fold enrichment (6-mer frequency, TF over GST control) |
